# From PubChem
# CCHF vOTU inh: CCHFV vOTU protease inhibition; Pep-AMC fluorescence; 370,000 compounds, 0.55% hits; inhibition, % at 11.5 µM; in the data active = inhibition above about 30%; note: 0% = vehicle wells with enzyme and 100% = no enzyme wells
# Vc quorum ag: induces V. cholerae light production without autoinducers; V. cholerae BH1578 lux reporter, luminescence, 6 h; activation, % at 18.7 µM; 350,000 compounds, 0.16% hits; AID 588436; in the data active = activation mostly above about 9.7%, no sharp cut-off; inconclusive = no clear call, values can overlap the other calls; inactive = mostly below about 3.7%
# RN4220 kill: kills Staphylococcus aureus RN4220; S. aureus RN4220 growth, OD600, 16 h; AID 1259311; inhibition, % (no concentration beside the values); 330,000 compounds, 0.33% hits; in the data active = inhibition above about 85%;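 note: plate controls were untreated cells for no effect and reference antibiotic for full effect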
# Mtb hypoxia rep: Mtb hypoxia fluorescent reporter inhibition; M. tuberculosis hypoxia-regulated fluorescent reporter, fluorescence; fluorescence inhibition, % (no concentration beside the values); 300,000 compounds, 0.1% hits; in the data active = fluorescence inhibition mostly above about 23%, no sharp cut-off; inactive = mostly below about 17%
# Sa ugtP lethal: kills S. aureus RN4220 lacking UgtP | 330,000 compounds, 0.54% hits | AID 1259309 | growth inhibition, % (test concentration not listed) | S. aureus RN4220 ugtP deletion, OD600 growth, 16 h; in the data active = growth inhibition above about 68%;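 note: plate controls were untreated wells for no effect and antibiotic for full effect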
# PfHsp40 yeast: rescue of PfHsp40-mediated yeast toxicity; S. cerevisiae expressing PfHsp40, growth rescue, ATP luminescence; growth rescue, % at 12.5 µM; 340,000 compounds, 0.68% hits; in the data active = growth rescue above about 28%, passing the limit was not always enough; inconclusive = no clear call, values can overlap the other calls;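 note: yeast W303a lacking pdr1 and pdr3 grown in galactose medium; growth measured after three days at 30 °C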
# * marks the source's active call; other numbers are inactive results; i = inactive; ? = inconclusive; / = no result given; + = active, no number. This is a sample that favours compounds with a hit; in the whole collection about 1.7% have one here.
SMILES,CCHF vOTU inh,Vc quorum ag,RN4220 kill,Mtb hypoxia rep,Sa ugtP lethal,PfHsp40 yeast
CN(C)CCn1nnnc1SCC1=C(C(=O)O)N2C(=O)[C@@H](NC(=O)Cc3csc(N)n3)[C@H]2SC1,2,0,/,/,/,-1
CC(=O)NCC(C)=NNc1ccc([N+](=O)[O-])cc1,/,/,-1,-22,-19,/
[O-][n+]1cccc2c(Br)cc(Br)c(O)c21,-2,0,20,-1,-10,310*
Nc1nc(-c2ccccc2)c(N=Nc2cccc3ccccc23)s1,15,0,99*,10,97*,0
CC(C)(C)CC(=O)NC(=S)Nc1ccccc1C(F)(F)F,17,0,5,-5,93*,6
Cc1ccc(S(=O)(=O)Nc2cccc3cccnc23)cc1,11,0,/,/,/,?
O=C(Cc1cccs1)NN=Cc1ccccc1,/,/,3,2,1,/
Cc1c2ccncc2c(C)c2c1[nH]c1ccccc12,/,8,98*,60*,100*,-1
COc1ccc(Nc2nc(-c3cccs3)nc3ccccc23)cc1,8,0,11,-3,95*,3
COC(=O)[C@]12C[C@H](CC(=O)N3CCCC3)C(=O)N(CCC3=CCCCC3)C1=C[C@H](C(C)(C)C)O[C@@H]2C,15,/,/,/,/,/
COc1ccc(C#Cc2c(C=O)n(C)c3ccccc23)cc1,-5,i,1,15,100*,-1
CNC(=O)c1[nH]cnc1C(=O)NC(C)C(=O)OC(C)(C)C (stereo not given),/,/,5,2,7,/
COc1cc(C=NNC(=O)c2cc(O)cc(O)c2)ccc1OC(=O)c1ccccc1,/,/,-2,1,4,/
CC(C)(C)c1ccc(S(=O)(=O)/N=C2\C=C(NS(=O)(=O)c3ccccc3)C(=O)c3ccccc32)cc1,54*,0,/,/,/,3
CC(C)(C)C(=O)/C(=C/c1ccc(Cl)cc1)n1cncn1,-5,1,5,23,8,1
CC(C)Oc1ccc(CNC(=O)Cn2c(=O)c3cccn3c3cccnc32)cc1,0,0,0,10,6,0
O=c1oc2ccccc2c(N2CCCCC2)c1[N+](=O)[O-],4,-1,0,5,-1,1
NC(=S)NN=Cc1cc([N+](=O)[O-])ccc1Cl,/,/,2,9,5,/
CCCC(=O)OCCNc1cc(Sc2nc3ccccc3[nH]2)c2nonc2c1[N+](=O)[O-],15,0,96*,/,100*,1
Cc1cc2c(cc1C)CSC(c1c(O)ccc3ccccc13)SC2,-14,i,72,5,28,160*
COC(=O)C1=C(C(=O)OC)C2Nc3ccccc3[C@@]23CC(C(=O)OC)N=C3N1 (stereo not given in full),/,/,5,1,3,/
COC(=O)C1=C(c2ccc(S(C)(=O)=O)cc2)CC2CCC1N2C(=O)NCCNC(C)=O (stereo not given),/,/,4,-7,-8,/
CCN(CC)CCCNc1nc2cc(OC)c(OC)cc2c2nc(-c3ccccc3)nn12,-23,0,18,72*,-8,0
CCC(C)C1CN(C(C)CN2CCCC2CN2C(N)=NCC2CC(C)C)C(=N)N1CCc1ccc(Cl)c(Cl)c1 (stereo not given),/,/,101*,/,99*,/
S=C(NNc1ccnc2cc(Cl)ccc12)Nc1ccc(Cl)cc1Cl,10,-1,90*,13,6,2
SMILES,CCHF vOTU inh,Vc quorum ag,RN4220 kill,Mtb hypoxia rep,Sa ugtP lethal,PfHsp40 yeast
CCC1CCCCN1CCCNC(=O)c1cn(C)c2ccc(S(=O)(=O)N(C)C3CCCCC3)cc2c1=O (stereo not given),9,0,2,1,0,38*
C=CCC(CC(=O)N(CCO)Cc1ccccc1)C(=O)NC(C)COC(=O)C(CC=C)CC(=O)OC(C)(C)C (stereo not given),/,/,2,2,6,/
COc1ccc(NC(=O)CSc2nnc(-c3ccncc3)n2C)cc1,-3,0,2,3,-1,-1
COC(=O)c1ccc(-c2ccco2)n1Cc1ccccc1Cl,-12,0,-1,13,85*,1
Cn1cccc1C=NNC(=O)c1cccc(OC(F)(F)C(F)F)c1,/,/,5,4,-4,/
CCOc1ccc(NC(=O)Cn2sc3nc(C)cc(C)c3c2=O)cc1,/,0,1,11,7,74*
Cc1ccc(-c2nnc(SCC#CCOC(=O)c3cccs3)o2)cc1,-3,i,11,16,7,1
Cc1cccc(NC(=O)c2nc[nH]c2C(=O)NC(CCCCNC(=O)OC(C)(C)C)C(=O)OC(C)(C)C)c1 (stereo not given),/,/,-6,6,3,/
S=C(Nc1ccc(OCc2ccccc2)cc1)Nc1cccc(Cl)c1Cl,0,0,-7,10,10,67*
O=[N+]([O-])c1ccccc1S(=O)(=O)Nc1ccc(S(=O)(=O)Nc2nccs2)cc1,8,0,-3,66*,95*,-1
S=C(NCCCn1ccnc1)Nc1cccc(Cl)c1,1,0,0,9,3,35*
NS(=O)(=O)c1ccc(NC(=S)NC(=O)/C=C/c2cccs2)cc1,8,0,83,0,+,1
CC(=NNC(=S)NCCc1ccccc1)c1ccc(Cl)cc1Cl,/,/,1,12,90*,/
CSc1ccc(CCNC(=O)c2ccc(CS(=O)Cc3ccc(Cl)cc3)o2)cc1 (stereo not given),-6,-2,-2,5,53,0
CC1CN(C(C)CO)C(=O)c2cc(NS(=O)(=O)c3ccccc3)ccc2OC1CN(C)C(=O)Nc1ccccc1 (stereo not given),/,/,4,3,5,/
COC(=O)C1=C(c2ccc(F)cc2OCc2ccccc2)CC2CCC1N2C(=O)NCc1ccc(Cl)cc1 (stereo not given),/,/,-12,4,-1,/
COc1ccc2c(c1)OCC1C2N2C(=O)CN(CCc3c[nH]c4ccccc34)C(=O)[C@@]2(C)C1c1ccccc1 (stereo not given in full),/,/,0,-1,-25,/
COC(=O)C1=C(C(=O)OC)C2OC1c1cc3ccccc3cc12,6,-1,/,/,/,71*
CCCOc1c(Br)cc(C=NO)cc1OC,/,/,-5,/,86*,/
CCOC(=O)CC1c2cc(F)ccc2S(=O)(=O)N1C1CCCC1 (stereo not given),/,/,1,9,2,/
Cc1cc2ncn(N=Cc3ccc([N+](=O)[O-])o3)c2cc1C,/,/,100*,9,101*,/
COc1cccc(OC)c1C(=O)Nc1ccc2c3c(cccc13)CC2,12,17*,8,6,6,-1
Oc1ccc(N=Nc2ccccc2)o1,-7,-1,2,6,5,288*
CCOc1ccc2nc(N3C(=O)/C(=C/c4ccccc4)NC3=S)sc2c1,-6,0,8,4,94*,0
CC(=O)NC(=S)Nc1ccc(-c2nc3ccc(C)cc3s2)cc1,-8,i,-5,/,-7,-1
